This passage reports outcome and AC50 results from PubChem BioAssay (EPA / NIEHS).

Assay [1] can be described thus: ACEA_ER_80hr: ACEA Biosciences xCELLigence Real-Time Cell Analysis on Estrogen Receptor Agonism for Proliferation (AID 2282667; active means hit-call score of the fitted dose curve at least 0.9, where 1 is the maximum). Particulars: T47D proliferation, impedance (xCELLigence), 80 h. An outline of the steps:
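Real-time electrical impedance tracked growth of the human breast line T47D, with the 80 h post-dosing value used. Dosing spanned eight 1:4 steps down from a 100 uM final top concentration, run in duplicate.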

A short description of assay [2]: ATG_CRE_CIS: Attagene CIS-FACTORIAL HepG2 Assay for human cAMP Responsive Element (CRE) binding protein 3 (AID 2282926). As to conditions: HepG2 CRE cis-reporter, Attagene multiplexed mRNA; actives raise or lower the signal. An outline of the steps:
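Assay format: transient reporter transfection of HepG2, 24 h treatment, total RNA isolation with DNase I step. Reporter abundance read by fluorescence after PCR and capillary separation; DMSO-normalised gain or loss fitting.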

The target in assay [3] is CCAAT/enhancer-binding protein beta (Homo sapiens) (UniProt P17676). The assay is described as follows: ATG_C_EBP_CIS: Attagene CIS-FACTORIAL HepG2 Assay for human CCAAT/Enhancer Binding Protein (C/EBP) beta (AID 2282927). Particulars: HepG2 Attagene cis-factorial transcription factor reporter; actives raise or lower the signal. In outline:
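HepG2 transiently transfected with multiplexed reporter units under cis-regulatory promoters reporting endogenous C/EBPb activity. After 24 h exposure, reporter mRNA assayed by RT-PCR, fluorescent labelling, HpaI digestion and capillary electrophoresis; bidirectional fitting versus DMSO.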

A short description of assay [4]: ATG_CMV_CIS: Attagene CIS-FACTORIAL HepG2 Assay for human CMV (Internal Marker) (AID 2282928).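 Further: endpoint acts as a background internal control marker rather than a target.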 As to conditions: HepG2 CMV promoter reporter, transcription factor profiling; actives raise or lower the signal. In outline:
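Reporter transcripts from transfected HepG2 cells are isolated after 24 h of chemical dosing, reverse-transcribed and amplified. Fragments labeled with 6-FAM are cut with HpaI and quantified by capillary electrophoresis; DMSO defines baseline.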

Assay [5] in a line: ATG_DR4_LXR_CIS: Attagene CIS-FACTORIAL HepG2 Assay for human Liver X Receptor (LXR), DR4 submotif (AID 2282929). As to conditions: HepG2 Attagene DR4 cis-reporter, mRNA transcription; actives raise or lower the signal. In outline: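 HepG2, transient MRTU transfection, cis-element (DR4) promoter; 24 h compound exposure; total RNA → oligo(dT) RT → PCR → 6-FAM primer extension → HpaI cut → CE. Gain/loss vs DMSO, bidirectional fit.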

The target in assay [6] is Aryl hydrocarbon receptor (Homo sapiens) (UniProt P35869). As to the kind of experiment: ATG_Ahr_CIS: Attagene CIS-FACTORIAL HepG2 Assay for human Aryl Hydrocarbon Receptor (Ahr) (AID 2282930). Particulars: HepG2 AhR cis-factorial reporter transcription; actives raise or lower the signal. An outline of the steps: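 HepG2 cells transiently transfected with cis-element-driven multiplexed reporter units; endogenous AhR activity read as reporter mRNA 24 h after dosing, via RT-PCR, 6-FAM labelling, HpaI digestion and capillary electrophoresis. Bidirectional fit relative to DMSO.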

A short description of assay [7]: ATG_AP_1_CIS: Attagene CIS-FACTORIAL HepG2 Assay for human Activator Protein 1 (AP-1) (AID 2282931). Particulars: HepG2 Attagene cis-factorial AP-1 reporter mRNA; actives raise or lower the signal. In outline: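 Transient MRTU transfection of HepG2 → 24 h chemical treatment → RNA isolation, RT-PCR, 6-FAM labelling, HpaI digest → capillary electrophoresis. Fit: bidirectional, DMSO negative control.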

The nature of assay [8]: ATG_AP_2_CIS: Attagene CIS-FACTORIAL HepG2 Assay for human Activator Protein 2 (AP-2) (AID 2282932). Particulars: HepG2 AP-2 cis-reporter, Attagene transcription factor profiling; actives raise or lower the signal. In outline: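 Read-out: fluorescent reporter mRNA via RT-PCR and capillary electrophoresis, 24 h post-dose in transiently transfected HepG2. Endogenous factors drive cis-promoter reporters; gain or loss of signal fitted bidirectionally against DMSO.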

Assay [9] in a line: ATG_BRE_CIS: Attagene CIS-FACTORIAL HepG2 Assay for human Bone Morphogenetic Protein (BMP) Response Element (BRE) (AID 2282933). As to conditions: HepG2 BMP response element reporter, Attagene transcription factor profiling; actives raise or lower the signal. An outline of the steps:
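Endogenous transcription factor activity read in transiently transfected HepG2 cells after 24 h chemical exposure. Bidirectional curve fitting against DMSO; readout is reporter transcript level by RT-PCR with capillary electrophoresis of labelled products.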

Assay [10] has as its target Retinoic acid receptor alpha (Homo sapiens) (UniProt P10276). As to the kind of experiment: ATG_DR5_RAR_CIS: Attagene CIS-FACTORIAL HepG2 Assay for human Retinoic Acid Receptor Alpha (RARE), DR5 submotif (AID 2282934).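 On AC50: reporter responds to endogenous RAR alpha beta and gamma in HepG2 not RARA alone.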 Particulars: HepG2 Attagene cis-factorial RARE DR5 reporter, mRNA; actives raise or lower the signal. An outline of the steps:
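HepG2 cells transiently transfected with multiplexed reporter units; DR5 cis-element drives reporter through endogenous transcription factors. After 24 h dosing, reporter mRNA quantified by RT-PCR, fluorescent labeling, HpaI digestion and capillary electrophoresis; bidirectional fitting versus DMSO.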

Assay [11] deals with Transcription factor E2F1 (Homo sapiens) (UniProt Q01094). The assay is described as follows: ATG_E2F_CIS: Attagene CIS-FACTORIAL HepG2 Assay for human E2F Transcription Factor 1 (AID 2282935). As to conditions: HepG2 Attagene cis-reporter, E2F reporter RNA transcripts; actives raise or lower the signal. In outline:
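Transient MRTU transfection of HepG2; 24 h compound exposure; RNA → oligo(dT) RT → PCR → FAM label → HpaI cut → CE fluorescence. Gain/loss of signal fit against DMSO.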

The nature of assay [12]: ATG_E_Box_CIS: Attagene CIS-FACTORIAL HepG2 Assay for human Enhancer Box (E-box) (AID 2282936). Particulars: HepG2 E-box cis-reporter transcription, actives raise or lower the signal. An outline of the steps: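 Transiently transfected HepG2, endogenous TF-driven reporters, 24 h dosing. Readout: RT-PCR plus capillary electrophoresis of fluorescent reporter fragments. Gain or loss of signal fitted bidirectionally against DMSO baseline.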

Assay [13] in a line: ATG_M_61_CIS: Attagene CIS-FACTORIAL HepG2 Assay for M61 Transcription Factor (Internal Marker) (AID 2282937). As to conditions: HepG2 Attagene CIS-FACTORIAL M61 internal marker reporter; actives raise or lower the signal. An outline of the steps: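 Human liver HepG2, transient MRTU transfection (cis promoter elements), 24 h compound. Total RNA → oligo(dT) RT → PCR → FAM label → HpaI → CE. Internal background marker; bidirectional fitting, DMSO = baseline.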

A short description of assay [14]: ATG_EGR_CIS: Attagene CIS-FACTORIAL HepG2 Assay for human Early Growth Response 1 (EGR1) (AID 2282938). As to conditions: HepG2 Attagene CIS-FACTORIAL EGR reporter mRNA; actives raise or lower the signal. In outline:
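Transient transfection of human HepG2 with multiple cis-regulated reporter units, chemical exposure 24 h, total RNA isolated. Reverse transcription, PCR, fluorescent labelling and capillary electrophoresis quantify reporter transcripts; activity fitted bidirectionally against DMSO.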

Assay [15] can be described thus: ATG_M_19_CIS: Attagene CIS-FACTORIAL HepG2 Assay for M19 Transcription Factor (Internal Marker) (AID 2282939). Particulars: HepG2 Attagene CIS-FACTORIAL M19 internal marker reporter; actives raise or lower the signal. An outline of the steps:
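Internal marker readout, fitted in both directions against DMSO, from HepG2 cells carrying transfected cis-element reporter constructs; RT-PCR and capillary electrophoresis of reporter mRNA after 24 h exposure.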

Assay [16] can be described thus: ATG_ERE_CIS: Attagene CIS-FACTORIAL HepG2 Assay for Estrogen Response Element (ERE) (AID 2282940). As to conditions: HepG2 ERE cis-reporter, Attagene RNA transcript; actives raise or lower the signal. An outline of the steps: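 After 24 h compound treatment, RNA from transfected HepG2 cells was reverse-transcribed, reporter cDNA PCR-amplified, FAM-labelled, HpaI-cut and resolved by capillary electrophoresis. ERE-driven cis reporter transcripts reflect endogenous factors; gain or loss scored against DMSO.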

A short description of assay [17]: ATG_Ets_CIS: Attagene CIS-FACTORIAL HepG2 Assay for human Erythroblast Transformation Specific (ETS) (AID 2282941). As to conditions: HepG2 ETS cis-reporter transcription, actives raise or lower the signal. In outline:
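Bidirectional fit versus DMSO of reporter mRNA signal, detected by RT-PCR and capillary electrophoresis in HepG2 cells transiently transfected with cis-element reporters and dosed 24 h.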

Assay [18] has as its target Hepatocyte nuclear factor 3-beta (Homo sapiens) (UniProt Q9Y261). As to the kind of experiment: ATG_FoxA2_CIS: Attagene CIS-FACTORIAL HepG2 Assay for human Forkhead box A2 (FOXA2) (AID 2282942). Particulars: HepG2 cis-reporter transcription factor activity, 24 h; actives raise or lower the signal. An outline of the steps: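 Transient MRTU transfection of HepG2 liver cells; 24 h treatment; total RNA → oligo(dT) RT → PCR → FAM primer extension → HpaI cut → CE. Bidirectional fit vs DMSO.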

Assay [19] in a line: ATG_FoxO_CIS: Attagene CIS-FACTORIAL HepG2 Assay for human Forkhead box O (FoxO) (AID 2282943). As to conditions: HepG2 Attagene cis-reporter, FoxO element, mRNA; actives raise or lower the signal. In outline: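 HepG2 cells transiently transfected with cis-element-driven reporter units report endogenous FoxO activity. After 24 h chemical exposure, reporter mRNA quantified by RT-PCR, fluorescent labeling, HpaI digestion and capillary electrophoresis; bidirectional fit versus DMSO.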

Assay [20] can be described thus: ATG_GATA_CIS: Attagene CIS-FACTORIAL HepG2 Assay for human GATA Binding Protein (AID 2282944). As to conditions: HepG2 GATA cis-element reporter, Attagene multiplex mRNA; actives raise or lower the signal. An outline of the steps:
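Reporter transcripts from a GATA cis-regulated unit, among multiplexed reporters in transfected HepG2 cells, were measured by RT-PCR with capillary electrophoresis after 24 h dosing. Induction or loss scored relative to DMSO.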

Inconclusive results are not listed. Calls of active or inactive are those of the source. How the source made its calls, unless noted: active means hit-call score of the fitted dose curve at least 0.9, where 1 is the maximum; inactive means score below 0.9.

Transcription factor E2F1 (Homo sapiens), sequence (Q01094 whole entry, looked up): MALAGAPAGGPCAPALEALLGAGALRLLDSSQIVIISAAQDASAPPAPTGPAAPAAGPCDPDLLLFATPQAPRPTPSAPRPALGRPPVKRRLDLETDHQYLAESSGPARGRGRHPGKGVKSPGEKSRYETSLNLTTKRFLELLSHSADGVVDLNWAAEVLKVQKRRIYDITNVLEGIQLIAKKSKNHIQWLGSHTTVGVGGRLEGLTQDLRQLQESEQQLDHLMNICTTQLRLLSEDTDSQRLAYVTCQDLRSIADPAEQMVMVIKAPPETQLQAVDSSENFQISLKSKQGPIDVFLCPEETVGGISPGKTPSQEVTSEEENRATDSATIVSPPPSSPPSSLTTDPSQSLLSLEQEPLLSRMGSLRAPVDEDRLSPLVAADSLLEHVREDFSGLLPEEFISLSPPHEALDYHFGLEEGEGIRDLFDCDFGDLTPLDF
Aryl hydrocarbon receptor (Homo sapiens), sequence (P35869 whole entry, looked up): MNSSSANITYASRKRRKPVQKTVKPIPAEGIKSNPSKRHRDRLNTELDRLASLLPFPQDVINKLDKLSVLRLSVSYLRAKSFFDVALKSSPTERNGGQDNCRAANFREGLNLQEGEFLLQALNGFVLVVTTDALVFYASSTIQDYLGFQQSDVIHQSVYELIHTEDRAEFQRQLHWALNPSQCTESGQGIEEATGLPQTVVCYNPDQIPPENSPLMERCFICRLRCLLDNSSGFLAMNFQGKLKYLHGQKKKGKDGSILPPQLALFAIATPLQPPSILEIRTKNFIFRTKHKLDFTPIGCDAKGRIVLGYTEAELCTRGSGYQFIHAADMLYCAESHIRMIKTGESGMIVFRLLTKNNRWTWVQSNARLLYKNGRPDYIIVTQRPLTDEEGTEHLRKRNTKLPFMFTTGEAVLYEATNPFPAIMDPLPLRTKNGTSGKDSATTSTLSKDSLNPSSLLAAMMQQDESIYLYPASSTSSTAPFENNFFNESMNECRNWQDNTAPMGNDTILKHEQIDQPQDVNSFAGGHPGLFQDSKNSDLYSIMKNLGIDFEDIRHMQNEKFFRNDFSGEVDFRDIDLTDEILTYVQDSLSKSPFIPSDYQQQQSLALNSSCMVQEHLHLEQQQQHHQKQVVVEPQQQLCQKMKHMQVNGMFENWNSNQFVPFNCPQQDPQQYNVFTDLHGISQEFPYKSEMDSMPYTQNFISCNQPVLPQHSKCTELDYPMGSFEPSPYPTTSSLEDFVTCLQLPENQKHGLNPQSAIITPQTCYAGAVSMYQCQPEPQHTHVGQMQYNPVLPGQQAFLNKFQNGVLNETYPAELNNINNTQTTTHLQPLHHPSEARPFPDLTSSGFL
Retinoic acid receptor alpha (Homo sapiens), sequence (P10276 whole entry, looked up): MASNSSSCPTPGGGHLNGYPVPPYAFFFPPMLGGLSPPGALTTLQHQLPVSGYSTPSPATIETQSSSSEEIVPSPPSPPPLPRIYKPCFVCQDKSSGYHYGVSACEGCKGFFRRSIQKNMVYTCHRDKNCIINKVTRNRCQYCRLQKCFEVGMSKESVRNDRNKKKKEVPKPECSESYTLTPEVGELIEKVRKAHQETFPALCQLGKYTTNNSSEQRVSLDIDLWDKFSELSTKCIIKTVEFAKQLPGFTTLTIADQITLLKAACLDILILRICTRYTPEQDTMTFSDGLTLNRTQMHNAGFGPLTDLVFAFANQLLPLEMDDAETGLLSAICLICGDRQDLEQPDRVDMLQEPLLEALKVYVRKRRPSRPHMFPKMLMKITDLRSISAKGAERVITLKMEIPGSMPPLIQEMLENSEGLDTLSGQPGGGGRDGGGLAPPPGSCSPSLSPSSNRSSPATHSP
Hepatocyte nuclear factor 3-beta (Homo sapiens), sequence (Q9Y261 whole entry, looked up): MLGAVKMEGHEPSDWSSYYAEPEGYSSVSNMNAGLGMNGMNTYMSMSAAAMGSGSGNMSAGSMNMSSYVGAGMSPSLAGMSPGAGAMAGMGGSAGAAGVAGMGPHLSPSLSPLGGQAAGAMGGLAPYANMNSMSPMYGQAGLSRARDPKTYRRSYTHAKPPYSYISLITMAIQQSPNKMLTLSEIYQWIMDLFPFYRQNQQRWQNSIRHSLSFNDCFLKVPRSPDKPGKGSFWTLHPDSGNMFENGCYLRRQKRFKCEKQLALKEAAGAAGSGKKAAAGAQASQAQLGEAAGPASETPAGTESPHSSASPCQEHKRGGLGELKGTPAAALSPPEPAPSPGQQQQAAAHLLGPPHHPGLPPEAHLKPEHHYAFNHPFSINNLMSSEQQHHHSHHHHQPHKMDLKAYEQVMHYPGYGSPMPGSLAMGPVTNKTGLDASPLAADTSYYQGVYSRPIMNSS
CCAAT/enhancer-binding protein beta (Homo sapiens), sequence (P17676 whole entry, looked up): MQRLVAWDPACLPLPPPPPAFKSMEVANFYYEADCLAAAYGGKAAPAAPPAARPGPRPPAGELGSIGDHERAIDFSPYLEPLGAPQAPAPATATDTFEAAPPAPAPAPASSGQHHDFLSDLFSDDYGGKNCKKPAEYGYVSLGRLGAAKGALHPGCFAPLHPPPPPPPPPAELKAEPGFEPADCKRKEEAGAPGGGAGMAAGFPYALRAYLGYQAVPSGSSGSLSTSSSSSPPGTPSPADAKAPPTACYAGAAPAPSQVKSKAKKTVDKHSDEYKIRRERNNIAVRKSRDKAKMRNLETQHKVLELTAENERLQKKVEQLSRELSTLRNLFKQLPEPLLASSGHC

As usually defined, the AC50 is the midpoint of the concentration-response curve, whichever way the signal moves. Take `Cc1ccc(O)c(-n2nc3ccccc3n2)c1`: the call in assay [1], in [2], in assay [3], in assay [4], in [5] and in [7] was inactive. The outcome in assay [8], in [9], in [10], in assay [11], in [12] and in [13] was inactive. Moreover, the result in assay [14], in assay [15], in [17], in assay [18], in assay [19] and in assay [20] was inactive. In addition, the AC50 in [6] is 7.41 µM (active); in assay [16] it was 10.4 µM (active).
Consider `CCN(CCO)S(=O)(=O)C(F)(F)C(F)(F)C(F)(F)C(F)(F)C(F)(F)C(F)(F)C(F)(F)C(F)(F)F`, for which the call in assay [1], in [3], in [4], in [5], in [6] and in assay [7] was inactive. The call in [8], in [9], in [10], in assay [11], in assay [12] and in [13] was inactive. Also, the compound was classed as inactive in [14], in assay [15], in [16], in assay [17], in assay [18] and in [19]. Besides, the compound was called inactive in [20]. Further, the AC50 in [2] is 28.9 µM (active).
In the case of `CCCCCCCC/C=C\CCCCCCCC(=O)OCC(O)CO` (stereo not drawn), the compound was called inactive in [1], in assay [2], in [3], in assay [5], in assay [6] and in [8]. Also, the compound was called inactive in assay [9], in assay [11], in assay [12], in assay [13], in assay [14] and in [15]. The result in assay [16], in assay [17], in [18], in assay [19] and in [20] was inactive. Also, the values for the AC50 in [7] and in [10] were 100 µM (active) and 20.5 µM (active), respectively.
Consider `O=C(F)C1(F)C(F)(F)C(F)(F)C(F)(F)C(F)(F)C1(F)F`, for which the outcome in [1], in [2], in [3], in [5], in [6] and in assay [7] was inactive. The outcome in assay [8], in assay [9], in assay [10], in assay [11], in assay [12] and in assay [13] was inactive. The call in [14], in [15], in assay [16], in assay [17], in assay [18] and in assay [19] was inactive. Further, in [20], the outcome was inactive.
